We go through five compounds from the supplement of paper PMC6897291.

SMILES strings stand for the structures.

This experiment relates to U-2932. Nature of the experiment: growth inhibition by drug alone (1 - RLU/untreated control) (fraction); higher = stronger inhibition. The note with it: 177Lu-lilotomab satetraxetan 0 ug/ml. As for the experimental part:
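U-2932 ABC-DLBCL cells were pretreated or not for 18 h with 1 ug/ml 177Lu-lilotomab satetraxetan (600 MBq/mg), washed and seeded (3000 cells/well) on 384-well plates pre-printed with the Selleck Cambridge Cancer Compound library. Viability was read by RealTime-Glo luminescence on days 3-6 after seeding. Effect = 1 - RLU/mean RLU of the 48 untreated no-drug control wells per plate; Bliss score = (M-E)/(1-Fa), with E the expected Bliss-additive effect.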

Regarding `N#Cc1c(O)c2c(-c3ccc(-c4ccccc4O)cc3)csc2[nH]c1=O`, the “growth inhibition by drug alone” value is 0.111 (10 nM, time (day): 3); 0.0478 (10 nM, time (day): 4); -0.0374 (10 nM, time (day): 5); -0.062 (10 nM, time (day): 6); 0.0299 (1000 nM, time (day): 3); -0.017 (1000 nM, time (day): 4). In addition, the “growth inhibition by drug alone” value runs as follows: (1000 nM, time (day): 5) -0.0537; (1000 nM, time (day): 6) 0.0109.
On to `CN(C)CCOc1ccc(-c2nc(-c3ccncc3)c(-c3ccc4c(c3)CC/C4=N\O)[nH]2)cc1`, for which the “growth inhibition by drug alone” value (10 nM, time (day): 3) is -0.0248; the “growth inhibition by drug alone” value (10 nM, time (day): 4) was -0.0722; the “growth inhibition by drug alone” value (10 nM, time (day): 5) is -0.0892; the “growth inhibition by drug alone” value (10 nM, time (day): 6) was 0.0453; the “growth inhibition by drug alone” value (1000 nM, time (day): 3) is 0.104; the “growth inhibition by drug alone” value (1000 nM, time (day): 4) was 0.0148. The “growth inhibition by drug alone” value is, setting by setting: (1000 nM, time (day): 5) 0.0221; (1000 nM, time (day): 6) 0.134.
With `c1ccc2c(-c3cnn4cc(-c5ccc(N6CCNCC6)cc5)cnc34)ccnc2c1`, the “growth inhibition by drug alone” value runs as follows: (10 nM, time (day): 3) -0.114; (10 nM, time (day): 4) -0.118; (10 nM, time (day): 5) -0.0883; (10 nM, time (day): 6) 0.0163; (1000 nM, time (day): 3) -0.0225; (1000 nM, time (day): 4) -0.0275. The “growth inhibition by drug alone” value is -0.0302 (1000 nM, time (day): 5) and 0.125 (1000 nM, time (day): 6).
As for `CCC1=C[C@@H]2CN(C1)Cc1c([nH]c3ccccc13)[C@@](C(=O)OC)(c1cc3c(cc1OC)N(C)[C@H]1[C@@](O)(C(=O)OC)[C@H](OC(C)=O)[C@]4(CC)C=CCN5CC[C@]31[C@@H]54)C2` [Vinorelbine (Navelbine)], the “growth inhibition by drug alone” value is 0.571 (10 nM, time (day): 3); 0.587 (10 nM, time (day): 4); 0.595 (10 nM, time (day): 5); 0.614 (10 nM, time (day): 6); 0.971 (1000 nM, time (day): 3); 0.976 (1000 nM, time (day): 4). For the same compound, the “growth inhibition by drug alone” value runs as follows: (1000 nM, time (day): 5) 0.98; (1000 nM, time (day): 6) 0.983.
Regarding `CC1(CN2CCC(n3c(=O)[nH]c4ccccc43)CC2)OCc2ccccc2-n2cccc21` (stereo not given), the “growth inhibition by drug alone” value was -0.00689 (10 nM, time (day): 3); -0.027 (10 nM, time (day): 4); -0.0586 (10 nM, time (day): 5); -0.0906 (10 nM, time (day): 6); -0.241 (1000 nM, time (day): 3); -0.0399 (1000 nM, time (day): 4). Also, the “growth inhibition by drug alone” value runs as follows: (1000 nM, time (day): 5) -0.126; (1000 nM, time (day): 6) -0.115.
